Assay results as given in PubChem BioAssay (NCI).
The panel holds about 79,000 compounds, 15% with a hit somewhere; the sample as a whole holds those more often. Rule as the data show it: active = growth inhibition above about 70%; inactive = the rest.

Tests used:
[1] = NCI Yeast Anticancer Drug Screen. Data for the rad50 strain (AID 155);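 also: 0% = growth of vehicle-only cultures of the same strain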; conditions: S. cerevisiae rad50 strain growth inhibition; at 50.0 µM; active compounds read high
How it was run: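 Growth of the mutant yeast was measured after compound exposure and referenced to vehicle-treated cultures.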

[2] = NCI Yeast Anticancer Drug Screen. Data for the mec2-1 strain (AID 157); conditions: S. cerevisiae mec2-1 strain, at 50.0 µM, active compounds read high
How it was run: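 Mutant yeast (mec2-1) grown with compound; growth inhibition relative to vehicle control reported.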

[3] = NCI Yeast Anticancer Drug Screen. Data for the sgs1 mgt1 strain (AID 161);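 also: 0% = growth of cultures given vehicle only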; conditions: S. cerevisiae sgs1 mgt1 strain, at 50.0 µM, active compounds read high
How it was run: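 Compounds are added to genetically altered yeast, and growth is compared with cultures given vehicle alone to give percent inhibition.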

[4] = NCI Yeast Anticancer Drug Screen. Data for the cln2 rad14 strain (AID 165);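 also: 0% = growth equal to vehicle treated cultures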; conditions: S. cerevisiae cln2 rad14 strain, at 50.0 µM, active compounds read high
How it was run: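 Readout is yeast growth inhibition versus vehicle-treated controls, using a strain with cln2 and rad14 alterations exposed to compound.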

[5] = NCI Yeast Anticancer Drug Screen. Data for the bub3 strain (AID 167); conditions: S. cerevisiae bub3 mutant strain, at 50.0 µM, active compounds read high
How it was run: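 Whole-cell yeast assay. The mutant strain was incubated with compounds, and growth inhibition was determined by comparison with vehicle-treated cells.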

[6] = NCI Yeast Anticancer Drug Screen. Data for the mlh1 rad18 strain (AID 175); conditions: S. cerevisiae mlh1 rad18 strain growth inhibition; at 50.0 µM; active compounds read high
How it was run: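 Genetically defined yeast (DNA repair-deficient) exposed to compounds; growth inhibition determined relative to vehicle.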

Measured: growth inhibition

OCC1COC(c2ccc(Cl)cc2)O1 (stereo not given)
inactive: [1] -10.1% | [2] -10.4% | [3] -19.8% | [4] -17.9% | [5] -16.4% | [6] -7.75%

NC(=O)/C=C1\NC(=O)CS1
inactive: [1] 0.05% | [2] 7.7% | [3] 1% | [4] -31.1% | [5] -4.55% | [6] 4.2%

CCOC(=O)c1nnsc1NN
inactive: [1] 8.8% | [2] -7.45% | [3] -47.6% | [4] 0.95% | [5] -22.4% | [6] -4.1%

CCN(CC)Cc1cc(N=Nc2ccc3c(c2)c2ccccc2n3CC)c2ccccc2c1O
inactive: [1] 20% | [2] 10.9% | [3] 11.2% | [4] 12.6% | [5] -5.5% | [6] 2.25%

Cc1cc([N+](=O)[O-])c(NCCOC(=O)c2ccc([N+](=O)[O-])cc2)c([N+](=O)[O-])c1
inactive: [1] -24.1% | [2] -6.55% | [3] -10.9% | [4] -69.2% | [5] 2.8% | [6] -10.7%

COc1cc(C(=O)n2ncc(C(C)=O)c2C)cc(OC)c1OC
inactive: [1] -3.75% | [2] -17.5% | [3] 12.9% | [4] 10.9% | [5] 0.3% | [6] 8.45%

[O]=[W](=[O])([OH])[OH]
inactive: [1] -11.3% | [2] -13.2% | [3] -15.4% | [4] 11.7% | [5] -11.6% | [6] -17.5%

C=C1C(=O)O[C@@H]2/C=C(/C)[C@@H](OC(C)=O)C/C=C(\C)C(O)[C@@H](OC(=O)/C(C)=C\C)C12 (stereo not given in full)
inactive: [1] 17.4% | [2] -0.2% | [3] 22.5% | [4] 9.1% | [5] 12.6% | [6] -50.4%

CC1(C)C(=NNC(=S)NN)C(C)(C)C1=NNC(=S)NN
inactive: [1] 40.5% | [2] 36% | [3] 42.4% | [4] 18.9% | [5] 46.5% | [6] 38.7%

CCN(CC)CCCC(C)=O
inactive: [1] 9.25% | [2] 21.6% | [3] 28.2% | [4] 18.6% | [5] 13% | [6] 3.4%

CC(=O)NCCc1nc(-c2nc(C(=O)NCCC(C)C)cs2)cs1
inactive: [1] 14.1% | [2] 16.6% | [3] -2% | [4] -23.4% | [5] 6.8% | [6] 5.9%

c1ccc(CN2COc3ccc4c5c(ccc4c3C2)OCN(Cc2ccccc2)C5)cc1
inactive: [1] -13.1% | [2] -5.45% | [3] -6.7% | [4] -21.6% | [5] 2.05% | [6] -17.7%

S=c1o[nH]c(-c2ccccc2)c1C=Nc1ccccc1
inactive: [1] -5.45% | [2] 17.5% | [3] 13.9% | [4] 26.6% | [5] 5.35% | [6] 6.15%

O=C(O)C1C2C=CC(O2)C1C(=O)Nc1ncccn1 (stereo not given)
inactive: [1] -0.65% | [2] -33.9% | [3] -14.4% | [4] -23.3% | [5] -35.4% | [6] -3.6%

N#Cc1ccc(CCc2ccc(Cl)cc2)cc1
inactive: [1] -6.85% | [2] -17.2% | [3] -6.9% | [4] -41.1% | [5] 1.3% | [6] -9.8%

Cc1ccc(C2=C(c3ccccc3)C(O)(c3ccccc3)C(c3ccccc3)=C2c2ccc(C)cc2)cc1
inactive: [1] -1.6% | [2] -20.1% | [3] -31.5% | [4] 15.8% | [5] 14.1% | [6] -12.7%

c1cc[n+](Cc2ccc3ccccc3n2)cc1
inactive: [1] -0.95% | [2] -5.5% | [3] -5.85% | [4] -27.4% | [5] -2.2% | [6] 28.9%

NC(=S)NNC(=O)/C(=C/c1ccc(/C=C(\NC(=O)c2ccccc2)C(=O)NNC(N)=S)cc1)NC(=O)c1ccccc1
inactive: [1] 32.8% | [2] 27% | [3] 29.3% | [4] 39.8% | [5] 39.2% | [6] 31.8%

CCOC(=O)Nc1cc(C(F)(F)F)ccc1F
inactive: [1] -14.8% | [2] -16.2% | [3] -14% | [4] -43.9% | [5] 3.95% | [6] -7.1%

COc1cc(CC2c3cc(OC)c(OC)cc3CCN2C)c(Oc2cc3c(cc2OC)-c2c(OC)c(OC)c(OC)c4c2C(C3)N(C)CC4)cc1OC (stereo not given)
inactive: [1] 9.7% | [2] -0.95% | [3] -7.05% | [4] 13.8% | [5] 0.3% | [6] 1.2%

NC(Cc1c[nH]c2ccc(O)cc12)C(=O)O (stereo not given)
inactive: [1] -5.85% | [2] -8.35% | [3] -4.9% | [4] 4.9% | [5] -0.7% | [6] -9.3%

Nc1ccccc1Nc1ccncc1
inactive: [1] -3% | [2] 11.2% | [3] -1.7% | [4] -26.9% | [5] -23.8% | [6] -5.7%

Nc1nc(N)c2ncn(-c3ccc(Cl)cc3)c2n1
inactive: [1] -0.7% | [2] 14.2% | [3] 9.8% | [4] -21.4% | [5] -0.85% | [6] 8.4%

Nc1nc(-c2ccco2)cc(-c2ccc(CO)o2)n1
inactive: [1] -21.8% | [2] 3.5% | [3] -10.2% | [4] 8.25% | [5] 16% | [6] 3.9%

CCCCOC(=O)/C(=C\c1ccc(OC(C)=O)c(OC)c1)NC(=O)c1ccccc1
inactive: [1] 4.7% | [2] 7.6% | [3] -1.5% | [4] -10.3% | [5] 14.9% | [6] -6.35%

COC(=O)/C=C/c1cc2c(cc1-c1c(C(=O)O)cc(OC)c(OC)c1OC)OCO2
inactive: [1] -11.2% | [2] -0.55% | [3] -18.8% | [4] -3.4% | [5] -28.4% | [6] -8.05%

CCOC(=O)c1nc2ccc(C(F)(F)F)cc2nc1NCc1ccc(OC)cc1
inactive: [1] 4.6% | [2] 9.8% | [3] -1.15% | [4] 17.2% | [5] 5.15% | [6] -15.7%

CC/C(=C\c1ccc(NC(C)=O)cc1)c1ccncc1
inactive: [1] -5.6% | [2] -16.6% | [3] 7.2% | [4] -0.85% | [5] -12.8% | [6] -4.6%

COc1ccc2c(c1)OC1(OCCO1)[C@@H]1C2CC[C@@]2(C)C1CCC21OCCO1 (stereo not given in full)
inactive: [1] 48.2% | [2] 17.9% | [3] 38.9% | [4] 28.8% | [5] 15.8% | [6] 58.5%

O=C1Cc2ccccc2C(O)=C1c1cnccn1
inactive: [1] 6.3% | [2] 11.2% | [3] 19.6% | [4] -1.6% | [5] 0.25% | [6] 5.95%

CS(=O)(=O)OCC1COCC1COS(C)(=O)=O (stereo not given)
inactive: [1] 26.8% | [2] -6.3% | [3] 8.75% | [4] -11.8% | [5] -14.1% | [6] 16.6%

CN(C)CC1CCCC/C1=N/OC(=O)c1ccc(Cl)cc1 (stereo not given)
inactive: [1] 0.15% | [2] 2.1% | [3] 10.9% | [4] 11.4% | [5] -4.6% | [6] 13.7%

O=S1(=O)C=CC(N/N=C\c2ccc3ccccc3n2)=C1
inactive: [1] 4.8% | [2] -11.1% | [3] -4.45% | [4] -36.8% | [5] 9.7% | [6] -7.25%

OC1CCCCC12CC2 (stereo not given)
inactive: [1] 3.85% | [2] 1.5% | [3] 5% | [4] -3.55% | [5] -15.2% | [6] -3.2%

C=CC(C)(O)/C=C/C=C(\C)C(CC1OC1(C)C)OC(=O)/C(C)=C\C (stereo not given)
inactive: [1] -10.8% | [2] -16.9% | [3] 3.55% | [4] 10.3% | [5] -19.6% | [6] -64.1%

CN(C1c2ccccc2Oc2ccccc21)S(=O)(=O)c1ccc([N+](=O)[O-])cc1
inactive: [1] 9.9% | [2] -2.7% | [3] 6% | [4] 21.8% | [5] 3.35% | [6] 40.1%

O=S(Cc1ccccc1)/C(=C/NC(=S)N=Nc1c(O)[nH]c2ccccc12)c1ccccc1 (stereo not given)
inactive: [1] 15.3% | [2] -11.1% | [3] 14.2% | [4] 33.2% | [5] -4.1% | [6] -3.1%

COc1ccc(-c2cc(-c3ccccc3)n(-c3ccccc3)n2)cc1
inactive: [1] -0.9% | [2] 15.1% | [3] 7.2% | [4] -2.85% | [5] 0.8% | [6] -15.4%

O=C(CCBr)OCc1ccccc1
inactive: [1] -12.5% | [2] -7.45% | [3] 1.1% | [4] -20.8% | [5] -26.2% | [6] 25%

O=Cc1ccc(O)c(C(=O)O)c1
inactive: [1] 8.6% | [2] 5.8% | [3] 15.3% | [4] 21.1% | [5] 21.1% | [6] 2%
